High-throughput results: PubChem BioAssay, National Center for Advancing Translational Sciences (NCATS)
Shown are actives, neighbours in structure and some others; about 9% of the full set was active somewhere.
G9a block: inhibitors of human histone lysine methyltransferase G9a | Potency, µM (top dose mostly 102 µM), without a hit: at the top dose activity, negative = inhibition, usual class: inhibitors | actives 8.8% (n = 350,000) | Q96KQ7 | G9a H3K9 monomethylation, AlphaScreen, 2 h; further: on the % scale 0 is the no-effect control and ±100 the full control effect; nearly all actives have a fitted effect of over 75% in size
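Compounds were preincubated with 20 nM G9a for 15 min, after which biotinylated H3K9 peptide (500 nM) and SAM (20 uM) started a 2 h room-temperature reaction. Monomethylated product was quantified by antibody-based AlphaScreen chemiluminescence.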
HP1b chromo inh: HP1-beta chromodomain-methylated histone interaction inhibition | AlphaScreen HP1-beta / biotin-H3K9me3 peptide binding | Potency, µM (highest dose often 114 µM), inactives show at the highest dose activity change, negative = inhibition, most hits filed as inhibitors | actives 0.56% (n = 390,000) | AID 540317; further: nearly all actives have a fitted effect of over 70% in size
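AlphaScreen: HP1-beta (50 nM) preformed 30 min with biotin-H3(1-18)K9me3 peptide (50 nM) in PBS pH 7.4, 0.01% Tween-20. Compound added for 30 min at RT, then streptavidin donor/nickel chelate acceptor beads (10 ug/mL) for 30 min.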
ALOX12 inh: ALOX12 (human) lipoxygenase inhibition; P18054; purified 12hLO, xylenol orange hydroperoxide absorbance; Potency, µM (series often up to 108 µM), for inactives: at the highest dose activity change, negative = inhibition, actives largely listed as inhibitors; actives 1.1% (n = 580,000); AID 1671190; further: on the % scale 0 is the no-effect control and ±100 the full control effect
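Purified human 12hLO at 150 nM in 25 mM Hepes, 0.01% Triton X-100, pH 7.0, preincubated 15 min at room temperature with compound. Reaction started with 40 uM arachidonic acid, 30 min at room temperature. Hydroperoxide measured by Fe-xylenol orange, 573/405 nm absorbance ratio.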
PLK1 PBD block: PLK1 (human) polo-box domain binding inhibition. Potency, µM, without a hit: max response, negative = inhibition, usual class: inhibitors. actives 2.8% (n = 360,000). Plk1 PBD binding of FITC phosphopeptide, fluorescence polarization. P53350; further: series mostly up to about 57 µM; on the % scale 0 is the no-effect control and ±100 the full control effect; nearly all actives have a fitted effect of over 65% in size
BAZ2B inh: blocks human BAZ2B; Q9UIF8; AlphaScreen BAZ2B-H3K14Ac peptide displacement; Potency, µM (series often up to 114 µM), without a hit: top-dose activity change, negative = inhibition, most hits filed as inhibitors; actives 4.4% (n = 360,000); further: on the % scale 0 is the no-effect control and ±100 the full control effect; nearly all actives have a fitted effect of over 60% in size
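Protein-peptide AlphaScreen: BAZ2B 50 nM, b-H3K14Ac 50 nM, 1x PBS pH 7.4 + 0.01% Tween-20. Preincubation 30 min RT; cpd 30 min RT (top 110 uM); beads 20 min RT, light-protected.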
JMJD2A Tudor inh: inhibitors of human JMJD2A Tudor domain; O75164; AlphaScreen JMJD2A-Tudor / H3K4me3 peptide binding; Potency, µM (top dose mostly 114 µM), for inactives: top-dose activity change, negative = inhibition, actives largely listed as inhibitors; actives 4.4% (n = 390,000); AID 504339; further: on the % scale 0 is the no-effect control and ±100 the full control effect; nearly all actives have a fitted effect of over 50% in size
Target sequence (O75164 whole entry, looked up, the tested form may be a part): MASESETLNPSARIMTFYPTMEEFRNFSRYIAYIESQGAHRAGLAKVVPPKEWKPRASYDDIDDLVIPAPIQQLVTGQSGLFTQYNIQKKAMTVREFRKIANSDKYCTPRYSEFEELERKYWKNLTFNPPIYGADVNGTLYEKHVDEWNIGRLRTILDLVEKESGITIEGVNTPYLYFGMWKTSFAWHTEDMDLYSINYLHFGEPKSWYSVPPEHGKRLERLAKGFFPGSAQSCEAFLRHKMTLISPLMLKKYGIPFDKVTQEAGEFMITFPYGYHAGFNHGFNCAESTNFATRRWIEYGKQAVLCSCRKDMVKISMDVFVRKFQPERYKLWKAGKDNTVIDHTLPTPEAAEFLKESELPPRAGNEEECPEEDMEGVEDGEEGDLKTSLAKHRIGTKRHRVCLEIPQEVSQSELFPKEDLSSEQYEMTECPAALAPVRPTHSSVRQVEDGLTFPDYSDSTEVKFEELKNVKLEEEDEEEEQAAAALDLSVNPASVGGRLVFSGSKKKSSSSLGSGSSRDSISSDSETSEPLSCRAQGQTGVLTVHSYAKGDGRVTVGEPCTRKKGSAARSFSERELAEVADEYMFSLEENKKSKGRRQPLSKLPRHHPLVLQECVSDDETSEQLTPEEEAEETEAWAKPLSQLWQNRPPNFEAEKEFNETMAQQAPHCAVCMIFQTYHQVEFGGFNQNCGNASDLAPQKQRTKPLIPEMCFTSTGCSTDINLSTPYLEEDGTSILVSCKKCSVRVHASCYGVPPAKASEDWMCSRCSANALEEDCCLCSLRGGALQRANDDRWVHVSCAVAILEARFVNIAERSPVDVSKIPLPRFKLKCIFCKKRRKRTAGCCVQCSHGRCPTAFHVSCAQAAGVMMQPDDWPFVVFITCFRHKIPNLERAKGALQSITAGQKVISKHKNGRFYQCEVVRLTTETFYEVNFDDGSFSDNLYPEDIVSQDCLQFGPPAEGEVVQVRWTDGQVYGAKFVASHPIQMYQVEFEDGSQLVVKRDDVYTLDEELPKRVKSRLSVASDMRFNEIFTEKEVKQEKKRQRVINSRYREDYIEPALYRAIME
Active calls of the source: *; ? = inconclusive; · = no result shown; ! = a repeat was not active; [ ] = another dose, or the depositor's remark. The call rests on the fitted dose curve; in most records, active means well fitted curve in the direction sought with a large enough effect; inconclusive means small, poorly fitted or top-dose-only effect, or another doubt; inactive means no such curve, though single readings can be large; an effect the other way counts as inactive or inconclusive. Potency means the concentration at half of the fitted maximal effect.

SMILES | G9a block | HP1b chromo inh | ALOX12 inh | PLK1 PBD block | BAZ2B inh | JMJD2A Tudor inh
CC(C)n1c(SC2C(=O)CC(C)(C)CC2=O)nc2c1c(=O)n(C)c(=O)n2C | -35%[12.7 µM] | 39% | ? | -7% | ? | ?
CS(=O)(=O)NCCCNc1ccc(C(F)(F)F)cc1[N+](=O)[O-] | -21% | 9% | 13% | -4% | -33% | -14%
CCOC(=O)N1CCN(C(=O)c2ccc([N+](=O)[O-])cc2Cl)CC1 | · | 2% | 10% | 24µM* | -3%[0.457 µM] | ?
Cn1cc([N+](=O)[O-])c(C(=O)NNC(=O)c2ccc([N+](=O)[O-])cc2)n1 | 45µM* | ? | -1% | 4% | -11% | ?
COc1ccc(CCn2c(-c3ccc(Cl)cc3)n[nH]c2=S)cc1OC | 2.2µM* | 36% | -13% | -1% | ? | -21%
COC(=O)c1cnc2ccccc2n1 | -6%[59 µM] | 27% | 41% | -1% | 13% | -12%
C/C(CCC(C)C)=N\NC(=S)NCc1ccccc1 | 45µM* | -10% | ? | -6% | ? | 56µM*
Cc1ccc(CN(C(=O)CCCc2cccs2)C2CC2)cc1 | · | · | 8.9µM* | · | · | ·
Clc1ccc(-c2cnn3c(-c4ccncc4)ccnc23)cc1 | -31% | -1% | -12% | -9% | -25% | -34%
Cc1ccc(S(=O)(=O)Nc2ccc3oc(=O)sc3c2)c(C)c1 | ? | 10% | -4% | ? | -18% | 3%
COc1cc(OC)c(OC)cc1CN1CCc2nc(Nc3ccc4c(c3)OCCO4)ncc2C1 | 14µM* | -13% | ? | · | 45µM* | 56µM*
O=C(O)C1CC=C(Cl)CC1C(=O)NCC1OCCc2ccccc21 (stereo not drawn) | -5%[59 µM] | 36% | -5% | -4% | 0% | -8%
CCOC(=O)C1CCN(CC(=O)Nc2cc(S(=O)(=O)N3CCOCC3)ccc2C)CC1 | 22µM* | 71µM* | ? | -4% | 79µM* | 4µM*
Cc1cc(OC(=O)c2cc(Br)ccc2Cl)c([N+](=O)[O-])c(=O)[nH]1 | ? | 38% | 35µM* | 5% | ? | -14%
NNC(=O)c1sc2cc(C(F)(F)F)cnc2c1-c1ccccn1 | 5.6µM* | 32% | 0% | -3% | ? | -9%[11.4 µM]
O=C(Nc1ccc(-n2cccn2)c(F)c1)C1CCN(C(=O)c2cccs2)CC1 | · | · | 19% | · | · | ·
COc1cc(/C=C2\C(=O)NN(c3ccccc3)C2=O)cc([N+](=O)[O-])c1O | 16µM* | ? | ? | ? | 56µM* | 89µM*
CN(C)c1ccc(CNC(=O)CN2C(=O)CSc3ccc(S(=O)(=O)N4CCCC4)cc32)cc1 | 11µM* | -23% | 3% | · | ? | ?
CC(Sc1nc2ccccc2o1)C(=O)c1ccccc1 (stereo not drawn) | · | · | 17% | · | · | ·
CCn1ncc(NC(=S)Nc2ccc3c(c2)OCO3)c1C(N)=O | 20µM* | -11% | -17% | -16% | -32% | -3%
O=C(O)c1ccccc1C(=O)c1ccc(N2CCCC2)c([N+](=O)[O-])c1 | ? | 27% | ? | -8% | -14% | -16%[11.4 µM]
O=[N+]([O-])c1cc(S(=O)(=O)N2CCOCC2)ccc1N1CCCC1 | -21% | 10% | -11% | -6% | -1% | -18%
CC(C)C[C@@H](C=O)NC(=O)[C@H](CC(C)C)NC(=O)[C@H](CC(C)C)NC(=O)OCc1ccccc1 | 8.9µM* | · | -4% | · | · | ·
Cn1c(SCc2cccc(F)c2)nnc1-c1ccccn1 | 1%[59 µM] | 19% | -9% | -9% | 71µM* | 79µM*
C/C(=N\O)c1ccc2c3c([nH]c2c1)CCCC3 | ? | -15% | 3% | -12% | 40µM* | ?
SMILES | G9a block | HP1b chromo inh | ALOX12 inh | PLK1 PBD block | BAZ2B inh | JMJD2A Tudor inh
O=C1N=c2ccccc2=C1c1sc(=S)n(-c2ccc(O)cc2)c1O | ? | 7% | 7% | -10% | -36% | -4%
O=C(Cc1ccccc1Cl)N1CCC2(CC1)NC(=O)N(c1ccc(F)cc1)N2 | · | · | 2.2µM* | · | · | ·
Cc1cccc(NC(=O)CSCC(=O)N(C)CCOc2ccc(Cl)cc2)c1 | 56µM* | 23% | -20% | -4% | -3% | -10%
N#Cc1c(NC(=S)NC(=O)Cc2cccs2)sc2c1CCCCC2 | -9%[59 µM] | -40% | ? | ? | 50µM* | ?
CCN(CC)c1nc(-c2ccc(C(C)(C)C)cc2)nc2ccccc12 | 65%[59 µM] | 71% | -9% | · | 42% | 41%
Cc1ccc(NC(=S)NCC2CCCO2)cc1C (stereo not drawn) | 0%[59 µM] | 28% | ? | -18% | -4% | -3%
CCOc1ccc(C2C(C(=O)/C=C/c3ccco3)=C(O)C(=O)N2CCN2CCOCC2)cc1OC (stereo not drawn) | 45µM* | 19% | ? | -13% | · | ?
c1ccc(C(c2ccccc2)N2CCN(C(c3ccccn3)c3nnnn3C3CCCC3)CC2)cc1 (stereo not drawn) | 10% | 16% | · | -12% | 1% | -20%
COc1cccc(NC(=O)CCc2nc(-c3cc(OC)c(OC)c(OC)c3)no2)c1 | -7%[59 µM] | 2% | -9% | · | -6% | -25%
COc1ccc(C(=O)OCC(=O)Nc2ncc([N+](=O)[O-])s2)cc1OC | -15%[12.7 µM] | ? | 35µM* | 9.5µM* | 50µM* | 40µM*
Cc1cc(N2CCCCC2)nc(N)n1 | 9%[59 µM] | 24% | 1% | -17% | 6% | -11%
CN(Cc1cccc([N+](=O)[O-])c1)Cc1cccc2ccccc12 | · | 5% | ? | -23% | -36% | -34%
O=C(N/N=C\c1c(O)ccc2ccccc12)c1ccc(O)cc1 | · | 0% | ? | ? | -5% | ?
CCC[C@H]1[C@@H](NC(=O)Nc2ccc(C(C)C)cc2)CC[C@@]23CCCN2C(=O)CCC[C@@H]13 | · | · | 7% | · | · | ·
O=C(Nc1ccccn1)c1cccc(S(=O)(=O)N2CCCc3ccccc32)c1 | 16%[59 µM] | 30% | ? | 0% | -1% | -19%
C[C@H]1CCC(=O)N([C@H](COc2ccccc2)Cc2ccccc2)CC1 | 32µM* | 76% | ? | -8% | 9% | 4%
COc1ccc(CN2CCN(C(=O)c3ccco3)CC2)cc1OCc1ccccc1 | 11µM* | ? | ? | -8% | 56µM* | ?
O=C(C1=C(c2ccccc2)S(=O)(=O)CCO1)N(Cc1ccccc1)c1ccccn1 | · | · | -1% | · | · | ·
CCCC(=O)Nc1ccc2c(c1)nc(CN1CCN(C(C)=O)CC1)n2C | 50µM* | 29% | 0% | -4% | 1%[57.1 µM] | 10%
COc1ccc(CN(CC2CCCO2)S(=O)(=O)c2ccc(-n3cnnn3)c(OC)c2)cc1 (stereo not drawn) | -3% | 31% | -8% | -9% | -11% | -4%
